Results filed as inconclusive are left out. Calls of active or inactive are those of the source. The call rests on the fitted dose curve; in most records, active means well fitted curve in the direction sought with a large enough effect; inconclusive means small, poorly fitted or top-dose-only effect, or another doubt; inactive means no such curve, though single readings can be large; an effect the other way counts as inactive or inconclusive. Square brackets hold non-standard residues; d marks the D form. Peptide text beside a SMILES is read from it. Orn = NCCC[CH](N)C(=O)O
Tests used:
[1] = target: ATP-dependent 6-phosphofructokinase (Trypanosoma brucei brucei) (UniProt O15648); test: qHTS Assay to Find Inhibitors of T. brucei phosphofructokinase: hit validation (AID 492961);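 further: luminescence reports ADP formed as PFK phosphorylates fructose-6-phosphate with ATP; on the % scale 0 is the no-effect control and ±100 the full control effect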
Summary of the method: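 PFK 1.25 nM, F6P 0.5 mM, ATP 0.1 mM, MgCl2 5 mM, 0.1 M TEA pH 8.0, Tween20 0.01%, BSA 0.1%; 45 min RT. ADP-Glo two-step detection, luminescence. qHTS titration; curve fitting with curve-class categorization.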

[2] = target: Luciferin 4-monooxygenase (Photinus pyralis) (UniProt P08659); test: Biochemical firefly luciferase enzyme assay for NPC (AID 624030);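 further: purified P. pyralis luciferase at 10 nM with luciferin and ATP substrate; 0% = DMSO and -100% = full luciferase inhibition by PTC124 control; nearly all actives have a fitted effect of over 70% in size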
Summary of the method: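 Counter-screen for direct inhibition of the luciferase enzyme by approved-drug library compounds, run at 10 nM enzyme in 50 mM Tris acetate (final). Luminescence was read within 5 min of enzyme-buffer addition and normalized to PTC124 versus DMSO (0%).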

[3] = qHTS profiling for inhibitors of Plasmodium falciparum proliferation (AID 504749); further: potency means the concentration at half of the fitted maximal effect;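 on activity, negative = inhibition: 0% = DMSO vehicle and full inhibition = artemisinin control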; on all read-outs here: nearly all actives have a fitted effect of over 60% in size; conditions: P. falciparum in erythrocytes, SYBR Green DNA, 72 h; for activity, negative = inhibition: at 28.7 µM (top of the series)
Summary of the method: (§1)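 Fluorescence of SYBR Green-bound parasite DNA, read at 485/535 nm, served as the growth measure. Infected erythrocytes were cultured with compound 72 h; artemisinin (0.29 uM) and DMSO wells defined the normalization range.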

ATS189 = test: as above; conditions: P. falciparum in erythrocytes, SYBR Green DNA, 72 h; series mostly up to 28.7 µM
Summary of the method: as §1

C2A = test: as above; conditions: P. falciparum in erythrocytes, SYBR Green DNA, 72 h; series mostly up to 28.7 µM
Summary of the method: as §1

CP191 = test: as above; conditions: P. falciparum in erythrocytes, SYBR Green DNA, 72 h; series mostly up to 28.7 µM
Summary of the method: as §1

CP192 = test: as above; conditions: P. falciparum in erythrocytes, SYBR Green DNA, 72 h; series mostly up to 28.7 µM
Summary of the method: as §1

CP201 = test: as above; conditions: P. falciparum in erythrocytes, SYBR Green DNA, 72 h; series mostly up to 28.7 µM
Summary of the method: as §1

CP215 = test: as above; conditions: P. falciparum in erythrocytes, SYBR Green DNA, 72 h; series mostly up to 28.7 µM
Summary of the method: as §1

CP237 = test: as above; conditions: P. falciparum in erythrocytes, SYBR Green DNA, 72 h; series mostly up to 28.7 µM
Summary of the method: as §1

CP238 = test: as above; conditions: P. falciparum in erythrocytes, SYBR Green DNA, 72 h; series mostly up to 28.7 µM
Summary of the method: as §1

CP268 = test: as above; conditions: P. falciparum in erythrocytes, SYBR Green DNA, 72 h; series mostly up to 28.7 µM
Summary of the method: as §1

CP269 = test: as above; conditions: P. falciparum in erythrocytes, SYBR Green DNA, 72 h; series mostly up to 28.7 µM
Summary of the method: as §1

CP286 = test: as above; conditions: P. falciparum in erythrocytes, SYBR Green DNA, 72 h; series mostly up to 28.7 µM
Summary of the method: as §1

CP325 = test: as above; conditions: P. falciparum in erythrocytes, SYBR Green DNA, 72 h; series mostly up to 28.7 µM
Summary of the method: as §1

CP329 = test: as above; conditions: P. falciparum in erythrocytes, SYBR Green DNA, 72 h; series mostly up to 28.7 µM
Summary of the method: as §1

FAB9 = test: as above; conditions: P. falciparum in erythrocytes, SYBR Green DNA, 72 h; series mostly up to 28.7 µM
Summary of the method: as §1

JCK = test: as above; conditions: P. falciparum in erythrocytes, SYBR Green DNA, 72 h; series mostly up to 28.7 µM
Summary of the method: as §1

PC49 = test: as above; conditions: P. falciparum in erythrocytes, SYBR Green DNA, 72 h; series mostly up to 28.7 µM
Summary of the method: as §1

ECU = test: as above; conditions: P. falciparum in erythrocytes, SYBR Green DNA, 72 h; series mostly up to 28.7 µM
Summary of the method: as §1

ATP-dependent 6-phosphofructokinase (Trypanosoma brucei brucei), sequence (O15648 whole entry, looked up): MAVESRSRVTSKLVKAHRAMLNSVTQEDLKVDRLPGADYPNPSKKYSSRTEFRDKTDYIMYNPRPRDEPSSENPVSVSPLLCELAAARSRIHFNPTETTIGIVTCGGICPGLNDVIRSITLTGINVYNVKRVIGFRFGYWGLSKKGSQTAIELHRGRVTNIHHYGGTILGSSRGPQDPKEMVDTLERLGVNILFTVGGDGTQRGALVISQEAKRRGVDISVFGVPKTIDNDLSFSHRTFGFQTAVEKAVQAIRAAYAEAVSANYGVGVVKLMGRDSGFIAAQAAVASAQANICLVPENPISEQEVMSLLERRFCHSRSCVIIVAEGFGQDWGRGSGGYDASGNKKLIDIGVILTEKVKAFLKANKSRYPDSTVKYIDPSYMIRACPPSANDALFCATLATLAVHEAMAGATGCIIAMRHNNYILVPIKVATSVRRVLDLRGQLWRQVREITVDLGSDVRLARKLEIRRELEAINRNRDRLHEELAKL
Luciferin 4-monooxygenase (Photinus pyralis), sequence (P08659 whole entry, looked up): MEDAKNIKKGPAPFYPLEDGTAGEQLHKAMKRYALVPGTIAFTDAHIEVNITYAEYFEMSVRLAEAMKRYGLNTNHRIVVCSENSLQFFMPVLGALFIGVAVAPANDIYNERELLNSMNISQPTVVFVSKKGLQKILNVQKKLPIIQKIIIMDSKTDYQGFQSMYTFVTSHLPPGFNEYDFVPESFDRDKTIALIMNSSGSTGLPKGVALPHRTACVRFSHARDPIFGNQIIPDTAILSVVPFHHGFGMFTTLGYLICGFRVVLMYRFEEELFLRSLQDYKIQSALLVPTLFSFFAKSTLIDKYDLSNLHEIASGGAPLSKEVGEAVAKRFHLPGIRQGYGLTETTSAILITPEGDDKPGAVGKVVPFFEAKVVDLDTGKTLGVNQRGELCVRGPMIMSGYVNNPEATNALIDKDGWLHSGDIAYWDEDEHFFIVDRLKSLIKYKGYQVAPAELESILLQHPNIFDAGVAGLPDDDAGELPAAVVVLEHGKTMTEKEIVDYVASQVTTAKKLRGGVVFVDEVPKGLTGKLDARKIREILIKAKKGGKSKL

Cc1cc(C)cc(C(=O)OC2CC3CCC(C2)N3C)c1 (stereo not given)
inactive: outcome [1] | Potency [2] | activity, negative = inhibition ([3]; parasite line A) -5.04% | activity, negative = inhibition ([3]; parasite line B) 8.93% | Potency (ATS189) | Potency (C2A) | Potency (CP191) | Potency (CP192) | Potency (CP201) | Potency (CP215) | Potency (CP237) | Potency (CP238) | Potency (CP268) | Potency (CP269) | Potency (CP286) | Potency (CP325) | Potency (CP329) | Potency (FAB9) | Potency (JCK) | Potency (PC49)

CCC/C=C/C=C/C(=O)OC1/C(=C/C(=O)OC)CC2CC(C(C)O)OC(=O)CC(O)CC3CC(OC(C)=O)C(C)(C)C(O)(CC4C/C(=C/C(=O)OC)CC(/C=C\C(C)(C)C1(O)O2)O4)O3 (stereo not given)
inactive: outcome [1] | Potency [2]
active: Potency ([3]; parasite line A) 1.58 µM | Potency ([3]; parasite line B) 1.78 µM | Potency (ATS189) 0.891 µM | Potency (C2A) 1.26 µM | Potency (CP191) 1.12 µM | Potency (CP215) 1.69 µM | Potency (CP237) 2.82 µM | Potency (CP238) 1 µM | Potency (CP268) 1.35 µM | Potency (CP269) 1.51 µM | Potency (CP286) 2.24 µM | Potency (CP329) 1.9 µM | Potency (ECU) 1.26 µM | Potency (FAB9) 2.24 µM | Potency (JCK) 3.16 µM | Potency (PC49) 1.26 µM

CC(C)CC1NC(=O)C(CCCN)NC(=O)C(C(C)C)NC(=O)C2CCCN2C(=O)C(Cc2ccccc2)NC(=O)C(CC(C)C)NC(=O)C(CCCN)NC(=O)C(C(C)C)NC(=O)C2CCCN2C(=O)C(Cc2ccccc2)NC1=O (stereo not given) (cyclo(FPV[Orn]LFPV[Orn]L); configuration not given here)
inactive: outcome [1]

CC1(C)[C@@H](C=C(Cl)Cl)[C@@H]1C(=O)OCc1c(F)c(F)cc(F)c1F
inactive: outcome [1] | Potency [2] | activity, negative = inhibition ([3]; parasite line A) 3.24% | activity, negative = inhibition ([3]; parasite line B) 1.84% | Potency (ATS189) | Potency (C2A) | Potency (CP191) | Potency (CP192) | Potency (CP201) | Potency (CP215) | Potency (CP237) | Potency (CP238) | Potency (CP268) | Potency (CP269) | Potency (CP286) | Potency (CP325) | Potency (CP329) | Potency (ECU) | Potency (FAB9) | Potency (JCK) | Potency (PC49)

C#CC1(O)C=CC2C3CCC4=CC(=O)CCC4C3CCC21CC (stereo not given)
active: Potency (CP191) 5.01 µM | Potency (CP215) 9.53 µM | Potency (CP237) 3.55 µM | Potency (CP268) 7.57 µM | Potency (CP325) 12 µM
inactive: outcome [1] | Potency [2] | Potency (ATS189) | Potency (C2A) | Potency (CP238) | Potency (ECU) | Potency (JCK)

CC(C)=CC1C(C(=O)OCc2coc(Cc3ccccc3)c2)C1(C)C (stereo not given)
inactive: outcome [1] | Potency [2] | Potency (ATS189) | Potency (C2A) | Potency (CP192) | Potency (CP201) | Potency (CP215) | Potency (CP237) | Potency (CP238) | Potency (CP268) | Potency (CP269) | Potency (CP286) | Potency (CP325) | Potency (CP329) | Potency (ECU) | Potency (FAB9) | Potency (JCK) | Potency (PC49)
